Laboratory results reported in PubChem BioAssay (NCATS).
Records with an inconclusive call do not appear. Activity calls are given as the source filed them. Unless noted, calls come from the whole dose curve; as a rule, active = well fitted curve in either direction with a large enough effect (not every such curve was filed as active); inconclusive = small, poorly fitted or top-dose-only effect, or another doubt; inactive = flat fitted curve, though single readings scatter.

Experiments:
[1] = target: Lysosomal acid glucosylceramidase (Homo sapiens) (UniProt P04062); test: Glucocerebrosidase-p2 (AID 348; in the data active = potency below about 10 µM; note: potency is the fitted concentration of half-maximal effect); conditions: purified GBA, blue fluorogenic substrate, 40 min
Summary of the method: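 Compounds titrated from 0.6 nM upwards against 0.2 nM enzyme in pH 5.9 citric acid/KH2PO4, taurocholate, tween-20; blue fluorogenic substrate 80 uM, 40 min room temperature, stopped and read Ex 365/Em 440 for AC50.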

[2] = target: Cytochrome P450 1A2 (Homo sapiens) (UniProt P05177); test: p450-cyp1a2 (AID 410; calls by dose curve; note: potency is the fitted concentration of half-maximal effect;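 for activity change, negative = inhibition: -100% = full effect of reference inhibitor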); conditions: recombinant CYP1A2, luciferin-ME demethylation, luminescence; series mostly up to 11.4 µM
Summary of the method: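 Luminescent readout of luciferin formed from Luciferin-ME by human CYP1A2; data normalized against complete inhibition by 57 uM furafylline. Enzyme 20nM, substrate 100uM at Km, 100mM KPO4 buffer, 60 min reaction at room temperature.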

[3] = NFAT Signaling Pathway (AID 444); conditions: Jurkat NFAT-bla M1, carbachol, beta-lactamase ratio, 5 h; at 7.69 µM (top of the series) unless noted;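 note: carbachol stimulus at about its EC50 of 1 µM final; % is set by controls: 0 for no effect and ±100 for the full control effect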
Summary of the method: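 Read-out: CCF4 FRET ratio (460 nm/530 nm) after 1 h RT dye loading, used for %activity and AC50 from titration series. Cells: Jurkat NFAT-β-lactamase/M1 line, treated with compound plus 1 uM carbachol for 5 h, 37 °C.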

[4] = Stat Signaling Pathway (AID 446); conditions: ME-180 SIE beta-lactamase reporter, IL-6 stimulated, 5 h; at 7.69 µM (top of the series) unless noted;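 note: ME-180 cervical cancer cells given 40 pM IL-6 alongside compound; SIE-controlled beta-lactamase reporter measured as 460/530 nm FRET emission ratio; % is set by controls: 0 for no effect and ±100 for the full control effect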
Summary of the method: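 Reporter line: ME-180 cervical carcinoma, SIE-beta-lactamase. Treatment: compound with 40 pM IL-6, 5 hrs, 37 C, in low-serum OPTI-MEM with 10 mM HEPES pH 7.3. Detection: 460/530 nm fluorescence.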

[5] = target: Glucocorticoid receptor (Homo sapiens) (UniProt P04150); test: GR-GFP Redistribution (AID 450;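 active = compounds whose dose series gives a full or clear partial fitted curve of increased nuclear translocation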; note: potency is the fitted concentration of half-maximal effect); conditions: U2OS GR-GFP nuclear translocation, laser cytometry, 2 h
[6] = target: Glucocorticoid receptor (Homo sapiens) (UniProt P04150); test: GR-EFC Redistribution (AID 451; calls by dose curve; note: potency is the fitted concentration of half-maximal effect); conditions: CHO-K1 GR-EFC translocation, beta-gal luminescence, 2 h
Summary of the method: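 Translocation of GR-ED fusion to nuclear EA restores b-gal, read by luminescence after 1 h room-temperature detection. Engineered CHO-K1 biosensor cells, 1,000/well, exposed 2 h at 37 C to titrations up to 46 uM final.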

[7] = target: Mitogen-activated protein kinase 10 (Mus musculus) (UniProt Q61831); test: JNK3 AlphaScreen Assay (AID 530); conditions: JNK3 lysate, c-Jun phosphorylation; series mostly up to 11.4 µM;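 note: kinase came from lysate of stimulated human HepG2 cells; signal reports phosphorylation of biotinylated GST-cJun 1-79 at Ser73 with 10 µM ATP; % is set by controls: 0 for no effect and ±100 for the full control effect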
Summary of the method: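 Compound titrations were preincubated 15 minutes at room temperature with substrate, antibody and pre-activated JNK3-containing HepG2 lysate. Reactions were started with 10 uM ATP and stopped with EDTA-containing bead buffer for AlphaScreen detection.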

[8] = target: 3',5'-cyclic-AMP phosphodiesterase 4B (Homo sapiens) (UniProt Q07343); test: qHTS Assay for Inhibitors of PDE-IV (AID 607; active = well fitted activation curve with a large enough effect in the main read-out, with a control signal flat, not every such curve was filed as active; note: % of control where 0% means no effect); conditions: HEK293 ACTOne CNG channel cells, membrane potential fluorescence; series mostly up to 22.9 µM
Summary of the method: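 Cell-based read-out of cAMP via a modified cyclic nucleotide-gated channel and membrane potential dye (535/590 nm) in HEK293 cells expressing PDE4 endogenously. Compounds tested up to 22.9 uM final; 100 uM RO 20-1724 reference.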

[9] = target: Cytochrome P450 2D6 (Homo sapiens) (UniProt P10635); test: qHTS Assay for Inhibitors and Substrates of Cytochrome P450 2D6 (AID 891; active = well fitted curve in the direction sought with a large enough effect; an effect the other way counts as inactive or inconclusive; note: potency is the fitted concentration of half-maximal effect; nearly all actives have a fitted effect of over 60% in size); conditions: recombinant CYP2D6, luciferin-ME EGE luminescence; series mostly up to 11.4 µM
Summary of the method: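 Human CYP2D6 (5 nM) with 30 uM Luciferin-ME EGE (at Km) in 100 mM KPO4, compound preincubated 10 min, then NADPH regeneration system for 60 min at room temperature. Luciferin read by luminescence; normalized to 1.43 uM quinidine.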

[10] = target: Cytochrome P450 2C9 (Homo sapiens) (UniProt P11712); test: qHTS Assay for Inhibitors and Substrates of Cytochrome P450 2C9 (AID 883; active = well fitted curve in the direction sought with a large enough effect; an effect the other way counts as inactive or inconclusive; note: nearly all actives have a fitted effect of over 60% in size; note: potency is the fitted concentration of half-maximal effect); conditions: recombinant CYP2C9, luciferin-H luminescence, 60 min; series mostly up to 11.4 µM
Summary of the method: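 Turnover of Luciferin-H (100uM, KM) by 10nM human CYP2C9 was measured over 60 min at 37C with NADPH regeneration; inhibitors and some substrates reduce luminescence. Data normalized to sulphaphenazole 57uM.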

[11] = target: Cytochrome P450 2C19 (Homo sapiens) (UniProt P33261); test: qHTS Assay for Inhibitors and Substrates of Cytochrome P450 2C19 (AID 899; active = well fitted curve in the direction sought with a large enough effect; an effect the other way counts as inactive or inconclusive; note: nearly all actives have a fitted effect of over 60% in size; note: potency is the fitted concentration of half-maximal effect); conditions: recombinant CYP2C19, luciferin-H EGE luminescence; series mostly up to 11.4 µM
Summary of the method: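 Reactions contain 5nM enzyme, 10uM Luciferin-H EGE (KM) and 50mM KPO4; compound preincubates 10 min at 37C, NADPH regeneration starts turnover for 60 min. Luminescence after detection reagent gives activity.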

[12] = AP1 Signaling Pathway (AID 357); conditions: ME-180 (cervical carcinoma) AP-1-bla reporter, EGF-induced, beta-lactamase ratio, 5 h; at 7.69 µM (top of the series) unless noted;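 note: ME-180 reporter cells stimulated with EGF at its EC50 level; % is set by controls: 0 for no effect and ±100 for the full control effect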
Summary of the method: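 Cells are seeded overnight, exposed to compound titrations and an EC50 level of EGF for 5 hours at 37 °C, then loaded with CCF4 dye for 2.5 hours. Beta-lactamase activity under the AP-1 element is read as a blue/green ratio.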

[13] = target: Cytochrome P450 3A4 (Homo sapiens) (UniProt P08684); test: qHTS Assay for Activators of Cytochrome P450 3A4 (AID 885; active = well fitted curve in the direction sought with a large enough effect; an effect the other way counts as inactive or inconclusive; note: nearly all actives have a fitted effect of over 65% in size); conditions: recombinant CYP3A4, Luciferin-PPXE luminescence, 60 min; series mostly up to 11.4 µM
Summary of the method: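 Signal was normalized against complete inhibition by 57 uM ketoconazole. The reaction used 20nM CYP3A4 with 25uM Luciferin-PPXE, 10-min compound preincubation and a 60-min NADPH-supported step at RT.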

Sequence of Cytochrome P450 1A2 (Homo sapiens) (P05177 whole entry, looked up): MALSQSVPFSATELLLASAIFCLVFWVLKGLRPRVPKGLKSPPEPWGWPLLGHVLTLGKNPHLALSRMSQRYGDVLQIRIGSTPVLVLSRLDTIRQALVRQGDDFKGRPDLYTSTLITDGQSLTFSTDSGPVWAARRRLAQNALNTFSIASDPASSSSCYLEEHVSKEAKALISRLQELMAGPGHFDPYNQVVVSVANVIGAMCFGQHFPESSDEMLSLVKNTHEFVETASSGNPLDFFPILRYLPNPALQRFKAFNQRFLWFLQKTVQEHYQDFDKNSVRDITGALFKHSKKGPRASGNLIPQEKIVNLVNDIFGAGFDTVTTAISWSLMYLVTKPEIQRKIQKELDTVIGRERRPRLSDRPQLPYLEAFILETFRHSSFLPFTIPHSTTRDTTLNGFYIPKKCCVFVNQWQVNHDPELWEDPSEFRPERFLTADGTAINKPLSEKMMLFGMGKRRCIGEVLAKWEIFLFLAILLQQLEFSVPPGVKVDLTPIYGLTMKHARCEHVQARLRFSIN
Sequence of 3',5'-cyclic-AMP phosphodiesterase 4B (Homo sapiens) (Q07343 whole entry, looked up): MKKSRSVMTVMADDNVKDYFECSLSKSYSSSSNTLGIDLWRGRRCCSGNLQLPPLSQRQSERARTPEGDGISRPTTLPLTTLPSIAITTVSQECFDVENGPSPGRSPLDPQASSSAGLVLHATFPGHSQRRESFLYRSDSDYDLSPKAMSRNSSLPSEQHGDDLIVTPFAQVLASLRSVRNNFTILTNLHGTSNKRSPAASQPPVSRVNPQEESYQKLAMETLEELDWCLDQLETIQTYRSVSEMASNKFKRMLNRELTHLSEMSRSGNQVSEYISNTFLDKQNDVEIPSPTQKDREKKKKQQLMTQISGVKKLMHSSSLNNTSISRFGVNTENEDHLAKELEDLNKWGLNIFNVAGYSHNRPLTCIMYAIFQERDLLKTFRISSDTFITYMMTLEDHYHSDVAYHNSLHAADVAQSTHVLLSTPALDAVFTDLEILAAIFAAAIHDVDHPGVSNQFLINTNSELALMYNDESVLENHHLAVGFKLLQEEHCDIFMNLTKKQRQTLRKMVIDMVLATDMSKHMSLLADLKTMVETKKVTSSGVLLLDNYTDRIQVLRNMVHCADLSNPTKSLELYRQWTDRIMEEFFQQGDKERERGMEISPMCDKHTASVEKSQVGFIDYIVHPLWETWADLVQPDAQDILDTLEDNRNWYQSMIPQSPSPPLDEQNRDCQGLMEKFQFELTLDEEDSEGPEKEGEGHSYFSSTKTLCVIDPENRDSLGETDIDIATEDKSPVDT
Sequence of Cytochrome P450 2D6 (Homo sapiens) (P10635 whole entry, looked up): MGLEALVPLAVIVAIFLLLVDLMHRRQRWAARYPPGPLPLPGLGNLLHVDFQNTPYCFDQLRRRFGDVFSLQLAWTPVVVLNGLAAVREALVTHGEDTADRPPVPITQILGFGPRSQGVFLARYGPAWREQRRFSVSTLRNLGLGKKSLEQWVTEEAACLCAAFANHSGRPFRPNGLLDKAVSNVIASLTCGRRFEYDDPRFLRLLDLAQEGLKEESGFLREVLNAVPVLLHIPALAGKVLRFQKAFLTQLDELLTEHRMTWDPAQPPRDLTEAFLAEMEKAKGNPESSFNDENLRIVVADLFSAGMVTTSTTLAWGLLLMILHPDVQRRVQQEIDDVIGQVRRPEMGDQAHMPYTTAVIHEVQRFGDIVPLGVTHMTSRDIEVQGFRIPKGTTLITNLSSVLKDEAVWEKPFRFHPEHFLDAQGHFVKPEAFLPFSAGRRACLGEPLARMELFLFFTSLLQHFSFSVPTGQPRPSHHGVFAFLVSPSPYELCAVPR
Sequence of Cytochrome P450 3A4 (Homo sapiens) (P08684 whole entry, looked up): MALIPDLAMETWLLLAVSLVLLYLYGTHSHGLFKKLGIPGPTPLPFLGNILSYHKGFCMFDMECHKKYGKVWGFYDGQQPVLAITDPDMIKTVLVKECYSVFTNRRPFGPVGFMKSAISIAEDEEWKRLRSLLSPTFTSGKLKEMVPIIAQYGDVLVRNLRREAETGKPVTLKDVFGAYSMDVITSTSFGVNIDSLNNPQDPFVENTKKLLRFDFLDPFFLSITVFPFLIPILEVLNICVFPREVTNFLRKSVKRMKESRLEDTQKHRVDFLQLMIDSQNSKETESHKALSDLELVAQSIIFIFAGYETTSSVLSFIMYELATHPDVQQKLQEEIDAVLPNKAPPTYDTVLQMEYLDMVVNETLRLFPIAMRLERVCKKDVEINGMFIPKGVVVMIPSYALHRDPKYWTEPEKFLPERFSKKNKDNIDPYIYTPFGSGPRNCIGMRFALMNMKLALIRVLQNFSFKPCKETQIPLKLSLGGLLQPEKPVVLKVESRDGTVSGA
Sequence of Glucocorticoid receptor (Homo sapiens) (P04150 whole entry, looked up, the tested form may be a part): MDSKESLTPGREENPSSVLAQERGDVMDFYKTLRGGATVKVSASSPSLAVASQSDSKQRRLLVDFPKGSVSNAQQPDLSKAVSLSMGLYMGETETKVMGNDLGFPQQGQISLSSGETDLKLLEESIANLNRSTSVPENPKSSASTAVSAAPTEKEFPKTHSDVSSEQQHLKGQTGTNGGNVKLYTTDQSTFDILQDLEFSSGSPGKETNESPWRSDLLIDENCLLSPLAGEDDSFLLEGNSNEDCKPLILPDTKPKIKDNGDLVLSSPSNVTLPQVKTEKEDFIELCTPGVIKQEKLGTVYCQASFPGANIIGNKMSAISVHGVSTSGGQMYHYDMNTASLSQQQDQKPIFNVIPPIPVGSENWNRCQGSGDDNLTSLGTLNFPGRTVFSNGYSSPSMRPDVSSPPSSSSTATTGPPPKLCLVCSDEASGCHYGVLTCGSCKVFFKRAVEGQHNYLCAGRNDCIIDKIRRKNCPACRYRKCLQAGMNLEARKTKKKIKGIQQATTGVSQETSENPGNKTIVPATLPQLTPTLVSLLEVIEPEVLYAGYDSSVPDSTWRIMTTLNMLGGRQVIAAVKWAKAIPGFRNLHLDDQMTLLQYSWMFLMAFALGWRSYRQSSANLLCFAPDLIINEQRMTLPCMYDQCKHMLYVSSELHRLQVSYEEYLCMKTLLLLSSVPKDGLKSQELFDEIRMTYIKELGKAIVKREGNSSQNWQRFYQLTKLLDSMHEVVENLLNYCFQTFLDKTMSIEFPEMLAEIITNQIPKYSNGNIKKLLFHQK
Sequence of Cytochrome P450 2C9 (Homo sapiens) (P11712 whole entry, looked up): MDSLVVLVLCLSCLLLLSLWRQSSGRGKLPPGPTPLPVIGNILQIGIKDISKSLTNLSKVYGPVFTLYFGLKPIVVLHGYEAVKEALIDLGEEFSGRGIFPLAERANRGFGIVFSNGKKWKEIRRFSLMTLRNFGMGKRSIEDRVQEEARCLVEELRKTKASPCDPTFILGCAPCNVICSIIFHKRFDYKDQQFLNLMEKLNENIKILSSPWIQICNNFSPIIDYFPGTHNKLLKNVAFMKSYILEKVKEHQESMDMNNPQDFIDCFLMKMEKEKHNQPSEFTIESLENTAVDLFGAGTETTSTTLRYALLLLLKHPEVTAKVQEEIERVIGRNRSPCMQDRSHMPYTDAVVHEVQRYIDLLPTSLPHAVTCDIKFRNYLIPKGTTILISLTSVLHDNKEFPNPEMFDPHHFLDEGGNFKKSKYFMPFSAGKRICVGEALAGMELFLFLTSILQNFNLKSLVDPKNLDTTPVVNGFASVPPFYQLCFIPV
Sequence of Cytochrome P450 2C19 (Homo sapiens) (P33261 whole entry, looked up): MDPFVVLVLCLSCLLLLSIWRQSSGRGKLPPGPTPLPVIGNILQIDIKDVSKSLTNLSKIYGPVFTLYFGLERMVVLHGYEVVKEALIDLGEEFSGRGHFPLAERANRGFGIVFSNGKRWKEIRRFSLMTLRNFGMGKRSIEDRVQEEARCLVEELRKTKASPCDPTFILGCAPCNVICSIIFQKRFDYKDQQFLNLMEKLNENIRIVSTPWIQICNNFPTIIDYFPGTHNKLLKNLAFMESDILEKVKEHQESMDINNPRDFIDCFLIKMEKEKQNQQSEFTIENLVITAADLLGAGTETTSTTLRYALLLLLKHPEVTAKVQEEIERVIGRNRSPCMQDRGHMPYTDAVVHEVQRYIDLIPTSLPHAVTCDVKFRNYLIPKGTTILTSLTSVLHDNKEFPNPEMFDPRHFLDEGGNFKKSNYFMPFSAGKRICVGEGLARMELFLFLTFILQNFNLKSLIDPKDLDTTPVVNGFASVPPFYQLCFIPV
Sequence of Lysosomal acid glucosylceramidase (Homo sapiens) (P04062 whole entry, looked up): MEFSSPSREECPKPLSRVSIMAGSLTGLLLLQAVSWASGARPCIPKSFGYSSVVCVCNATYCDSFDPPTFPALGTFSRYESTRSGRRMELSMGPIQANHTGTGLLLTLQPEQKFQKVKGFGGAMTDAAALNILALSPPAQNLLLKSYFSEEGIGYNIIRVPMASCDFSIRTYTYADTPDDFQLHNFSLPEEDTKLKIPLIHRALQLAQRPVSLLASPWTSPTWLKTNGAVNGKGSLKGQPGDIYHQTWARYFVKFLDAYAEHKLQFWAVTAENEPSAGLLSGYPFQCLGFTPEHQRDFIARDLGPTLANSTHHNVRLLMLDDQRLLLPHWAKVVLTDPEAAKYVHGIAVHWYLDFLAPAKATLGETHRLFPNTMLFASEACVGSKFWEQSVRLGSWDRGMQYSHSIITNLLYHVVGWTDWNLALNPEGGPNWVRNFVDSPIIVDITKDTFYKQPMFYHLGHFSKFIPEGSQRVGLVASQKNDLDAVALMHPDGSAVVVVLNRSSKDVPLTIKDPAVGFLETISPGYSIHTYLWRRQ

C[C@@H]1CCCN(C[C@@H](O)CN2CCCc3ccccc32)C1
active: Potency [9] 1.58 µM
inactive: Potency [1] > 11.4 µM | Potency [2] | activity change, negative = inhibition [3] -7.43% | activity, negative = inhibition [4] 11.4% | Potency [5] > 46 µM | Potency [6] > 9.22 µM | Potency [7] | Potency [8]

O=[N+]([O-])c1ccc(S(=O)(=O)Cc2ccccc2)c2nonc12
active: Potency [10] 0.316 µM | Potency [11] 3.16 µM
inactive: Potency [1] > 11.4 µM | activity change, negative = inhibition [2] -5.3% [at 2.29 µM] | activity, negative = inhibition [4] -2.97% | Potency [5] > 46 µM | Potency [6] > 9.22 µM | Potency [7] | Potency [8]

C[C@@]12CC[C@@H]3[C@@H](CC[C@H]4C[C@@H](O)CC[C@]43C)[C@H]1CC[C@@H]2c1cc(C(F)(F)F)n[nH]1
active: Potency [2] 3.98 µM
inactive: Potency [1] > 11.4 µM | activity, negative = inhibition [4] 16.7% | Potency [5] > 46 µM | Potency [6] > 9.22 µM | Potency [7] | Potency [8]

CC(=O)Nc1ccc(Cc2ccc3[nH]c(=O)cc(C)c3c2)cc1
inactive: Potency [1] > 11.4 µM | Potency [2] | activity, negative = inhibition [4] -9.78% | Potency [5] > 46 µM | Potency [6] > 9.22 µM | Potency [7] | Potency [8]

Cc1c(Cl)cc(C(C)(C)C)c(O)c1Cc1c(C)c(Cl)cc(C(C)(C)C)c1O
inactive: Potency [1] > 11.4 µM | activity change, negative = inhibition [12] 10.4% | Potency [5] > 46 µM | Potency [6] > 9.22 µM | Potency [7] | Potency [8]

N#Cc1c(NC(=O)C(F)(F)F)sc2c3c(=O)c4ccccc4c(=O)c=3oc3ccccc3c12
inactive: Potency [1] > 11.4 µM | activity change, negative = inhibition [3] 13.7% | activity, negative = inhibition [4] 0.0272% | Potency [5] > 46 µM | Potency [6] > 9.22 µM | Potency [7] | Potency [13]
active: Potency [2] 1 µM | Potency [10] 0.0501 µM | Potency [11] 0.501 µM

Cc1ccc(-c2nc(-c3nccc4ccccc34)oc2-c2ccccc2)cc1
inactive: Potency [1] > 11.4 µM | activity, negative = inhibition [4] 24.1% | Potency [5] > 46 µM | Potency [6] > 9.22 µM | Potency [7] | Potency [8] | Potency [13]
active: Potency [2] 2.51 µM

CN(C)CCCn1c2c3ccccc3ccc2c2oc(=O)c3ccccc3c21
active: Potency [2] 0.316 µM | Potency [9] 1.26 µM
inactive: Potency [1] > 11.4 µM | activity change, negative = inhibition [3] -13.6% | Potency [5] > 46 µM | Potency [6] > 9.22 µM | Potency [7] | Potency [8]

Cc1nnc(S(=O)(=O)c2ccc(N=Nc3c(N)nc(N)nc3N)cc2)s1
inactive: Potency [1] > 11.4 µM | activity change, negative = inhibition [2] -10.2% [at 2.29 µM] | activity change, negative = inhibition [3] 7.42% | activity, negative = inhibition [4] -3.59% | Potency [5] > 46 µM | Potency [6] > 9.22 µM | Potency [7] | Potency [8]

COc1ccc(Oc2ncc3nc(CCc4ccccc4)c(=O)n(C4CC4)c3n2)cc1
inactive: Potency [1] > 11.4 µM | activity change, negative = inhibition [3] 5.02% | activity, negative = inhibition [4] -0.549% | Potency [5] > 9.22 µM | Potency [6] > 46 µM | Potency [7] | Potency [13]
active: Potency [2] 12.6 µM | Potency [11] 1.58 µM

Cc1ccc(N=Nc2c(O)c3ccccc3[nH]c2=O)c(S(=O)(=O)N(C)C)c1
inactive: Potency [1] > 11.4 µM | activity change, negative = inhibition [2] -14.6% [at 2.29 µM] | activity change, negative = inhibition [3] 2.83% | activity, negative = inhibition [4] 3.87% | Potency [5] > 46 µM | Potency [6] > 9.22 µM | Potency [7] | Potency [8]

O=C(c1ccc([N+](=O)[O-])cc1)[C@@H](Br)[C@@H](Br)c1ccnc2ccccc12
active: Potency [10] 3.16 µM | Potency [11] 1.26 µM
inactive: Potency [1] > 11.4 µM | activity change, negative = inhibition [12] -11.4% | Potency [5] > 46 µM | Potency [7] | Potency [8] | Potency [13]

COCCn1c(=O)c(CCc2ccccc2)nc2cnc(Oc3cccc(Cl)c3)nc21
inactive: Potency [1] > 11.4 µM | activity change, negative = inhibition [3] -14.7% | activity, negative = inhibition [4] -17.3% | Potency [5] > 9.22 µM | Potency [6] > 46 µM | Potency [13]
active: Potency [2] 3.98 µM

c1ccc2cc(NCNc3ccc4ccccc4c3)ccc2c1
active: Potency [2] 0.631 µM | Potency [10] 3.98 µM | Potency [11] 2.51 µM
inactive: Potency [1] > 11.4 µM | activity change, negative = inhibition [3] -15.6% | activity, negative = inhibition [4] -2.06% | Potency [5] > 46 µM | Potency [6] > 9.22 µM | Potency [7] | Potency [8] | Potency [13]

N=C1C=CC(=C(c2ccc(N)cc2)c2ccc(N)cc2)C=C1
inactive: Potency [1] > 11.4 µM | activity, negative = inhibition [4] -20.9% | Potency [5] > 46 µM | Potency [6] > 9.22 µM | Potency [8] | Potency [10] | Potency [13] | Potency [11]
active: Potency [2] 3.98 µM | Potency [9] 1.58 µM

CC(C)[C@H](Sc1nc(N)nc2nc[nH]c12)C(=O)O
active: Potency [2] 0.316 µM
inactive: Potency [1] > 11.4 µM | activity change, negative = inhibition [3] 9.06% | activity, negative = inhibition [4] 14.2% | Potency [5] > 46 µM | Potency [6] > 9.22 µM | Potency [7] | Potency [8]
